Bioassay records: PubChem, The Scripps Research Institute Molecular Screening Center
Sampled rows, rich in hits. Any-hit rate of the full collection: about 3.4%.
FBW7 activator = human FBW7 E3 ligase activation, primary screen; Q969H0; AlphaScreen FBW7–phospho-cyclin E peptide binding, activator screen; actives 0.13% (n = 650,000); normalized activity (activation), % at 26.1 µM; in the data active means normalized activity above about 1.9%;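 further: purified mutant Fbw7 with reduced substrate affinity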
GPR151 activ = activates the human receptor GPR151; Q8TDV0; PathHunter beta-arrestin GPR151 cells, luminescence; activation, % at 11.2 µM; actives 1% (n = 650,000); in the data active means activation above about 4.9%;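 further: 0% = median of compound wells and 100% = cells with positive control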
Target sequence (Q8TDV0 whole entry, looked up): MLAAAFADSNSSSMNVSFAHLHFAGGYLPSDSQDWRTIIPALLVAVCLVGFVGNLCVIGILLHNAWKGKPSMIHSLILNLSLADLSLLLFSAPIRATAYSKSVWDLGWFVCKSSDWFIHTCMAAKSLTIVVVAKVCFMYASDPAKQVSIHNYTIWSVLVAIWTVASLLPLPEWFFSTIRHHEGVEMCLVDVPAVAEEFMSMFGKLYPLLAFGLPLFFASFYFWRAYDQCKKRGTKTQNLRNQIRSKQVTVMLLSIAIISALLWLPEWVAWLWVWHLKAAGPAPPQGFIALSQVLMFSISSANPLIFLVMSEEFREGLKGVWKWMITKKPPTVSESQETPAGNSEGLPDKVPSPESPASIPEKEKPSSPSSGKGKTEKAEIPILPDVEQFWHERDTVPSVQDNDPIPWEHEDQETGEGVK
MITF primary = human MITF inhibition, primary screen. O75030. actives 0.91% (n = 650,000). inhibition, % at 2.6 µM. AlphaScreen MITF homodimerization, bead proximity signal. AID 1259374; in the data active means inhibition above about 50%;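 further: 0% = vehicle wells with protein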
TEAD-YAP block = TEAD-YAP interaction inhibition | HEK-TIYL cells, TEAD-Gal4/YAP UAS-luciferase luminescence | inhibition, % at 9.12 µM | actives 1.4% (n = 640,000); in the data active means inhibition above about 32%;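 further: 0% = median of test compound wells and 100% = reference inhibitor wells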
The depositor's hits bear a star; . = no result shown.

SMILES	FBW7 activator	GPR151 activ	MITF primary	TEAD-YAP block
O=C(CO)N/N=C\c1c(F)cccc1Cl	0	0	13	31
COc1ccc(C(=O)NNC(=O)CSc2ncc(-c3ccc(F)cc3)[nH]2)cc1OC	0	0	13	-17
Nc1ccc2nc(-c3ccccc3)sc2c1	2.7*	-8	10	85*
CC(=O)N(C1=C(N2CCCCC2)C(=O)c2ccccc2C1=O)c1cccc(Cl)c1	0	0	56*	-2
CCOC(=O)c1cnc(Nc2nc3ccccc3o2)nc1C	0	-2	-1	44*
COc1cncc(-c2cnc3c(Nc4cc(OC)c(OC)c(OC)c4)nccn23)c1	0	1	28	57*
CSc1ccc(CN2CCCC(CNC(=O)c3cccnc3)C2)cc1 (stereo not given)	0	-1	-3	-5
Cc1cc(C(=O)CSc2nnc(-c3cccs3)o2)c(C)n1CC1CCCO1 (stereo not given)	0	2	18	-18
CCOc1ccccc1-c1c2cc(O)c(=O)cc-2oc2cc(O)c(O)cc12	0	0	103*	6
COc1ccc2[nH]c(C)cc(=S)c2c1	0	1	7	42*
O=c1[nH]c(N/N=C/c2ccccc2O)nc2ccccc12	0	-3	78*	72*
COc1ccccc1C1C(C(=O)OC2CCCC2)=C(C)NC2=C1C(=O)CC(c1ccccc1)C2 (stereo not given)	2.6*	1	2	-2
CCOC(=O)N1CCN(C(=O)c2ccc(Cn3c(=S)[nH]c4ccccc4c3=O)cc2)CC1	0	-1	-6	45*
CCCCC/C=C\C/C=C\C/C=C\CCCC/C=C\CCC(=O)O	.	0	10	.
COCCNCCCOc1cccc(Br)c1	0	-1	12	2
CCOC(=O)C(=Cc1cc(OC)c(OC)cc1Br)C(=O)OCC	0	2	2	42*
CC(=O)Nc1ccc(S(=O)(=O)Nc2sc3c(c2C(N)=O)CCC(C)C3)cc1 (stereo not given)	0	-1	3	6
CCOc1ccc(-c2cc(C(=O)N/N=C(\C)c3ccc(OC)cc3)[nH]n2)cc1	0	0	7	44*
CCC1=Nc2cc(C(=O)NCC(OC)OC)ccc2Sc2ccc(C)cc21	0	0	-4	60*
COc1ccc(C(=O)Nn2c(SCc3ccc([N+](=O)[O-])cc3)nc3ccccc3c2=O)cc1	0	3	2	49*
COc1ccc(OC)c(/C=N/NC(=O)c2n[nH]c3c2CCCC3)c1	0	-3	4	-24
COc1ccc(CCn2cnc3sc4c(c3c2=N)CCCC4)cc1OC	0	1	-6	39*
Cc1cc(NC(=O)NC2(C(F)(F)F)Oc3ccc(Cl)cc3O2)ccc1Br (stereo not given)	0	-1	-6	-10
CN(C)c1ccc(/C=C(\C#N)c2nc3ccccc3s2)o1	0	0	-4	53*
COCCNC(=O)c1ccc2nc(N3CCOCC3)sc2c1	0	0	24	2
SMILES	FBW7 activator	GPR151 activ	MITF primary	TEAD-YAP block
Cc1nc(SCC(=O)Nc2cc(C(N)=O)cc(C(N)=O)c2)c2c(C)c(C)sc2n1	16*	0	-5	-4
O=C(CSc1nc2ccccc2s1)Nc1cccc2ccccc12	0	0	0	-6
NS(=O)(=O)c1ccc(N=Cc2c(O)n(Cc3ccco3)c(=O)[nH]c2=O)cc1	-1	1	79*	8
COc1ccc(-c2cc(C(=O)Nc3ccc(Oc4ccccc4)cc3)ccn2)cc1	0	1	2	-7
COC(=O)COc1ccc(/C=C2\Oc3cc(OC)ccc3C2=O)cc1OC	0	0	-10	-1
COc1ccc(-c2noc(N3CCCC(C(=O)N(C)c4cccc(Cl)c4)C3)n2)cc1 (stereo not given)	0	-1	5	6
COc1cc(NC(=O)c2ccc3nc(-c4ccc(C(=O)N5CCN(C)CC5)cc4)sc3c2)cc(OC)c1OC	0	0	13	52*
CC1CCN(Cc2nnnn2CCCC(=O)NC2CCOC2)CC1 (stereo not given)	0	1	5	-9
COC(=O)c1ccc(Cl)cc1NC(=O)c1cc(OC)ccc1Br	0	-1	-3	37*
COc1ccc(CCNC(=O)c2c[nH]c3ccc(S(=O)(=O)N4CCc5ccccc54)cc3c2=O)cc1OC	0	0	17	35*
Cc1ccc2nc(-c3sc4nc(C)ccc4c3N)[nH]c2c1	0	0	-3	72*
Cn1cc(C(=O)NCCCN2CCCC2=O)c2[nH]c(=O)n(Cc3ccccc3)c(=O)c21	2	-1	18	3
COc1ccc(-c2nc(NCCCN3CCCC3=O)c3ncn(-c4ccsc4)c3n2)cn1	0	0	-4	49*
COC(=O)c1c(N)sc(C(=O)Nc2ccccc2OC)c1C	1	-1	10	-36
CC(C)Cn1c(=O)[nH]c2nc(-c3cccc(C(=O)NCCO)c3)cnc21	0	0	-3	4
Clc1ccc(-n2cccc2CN2CCc3nnc(C4CCCO4)n3CC2)nc1 (stereo not given)	0	0	7	13
COc1ccc(-n2c(SCC(=O)Nc3cccc(Cl)c3)nc3n[nH]c(C)c3c2=N)cc1	0	-1	-9	8
Cc1ccc(S(=O)Cc2ccc(C(=O)N3CCN(C(=O)c4ccco4)CC3)o2)cc1 (stereo not given)	0	0	7	4
Cc1cccc(NC(=O)Cn2c(C)cc(=O)c3ccccc32)c1	0	-2	7	41*
CCOC(=O)c1c(N)sc(C(=O)Nc2ccc3c(c2)OCO3)c1C	0	-7	18	79*
CCCCN(C)c1nnc(NC(=O)Nc2cc(OC)c(OC)c(OC)c2)s1	0	0	11	56*
CN(CCN1CCOCC1)Cc1c(C(=O)N2CCCCCCC2)nc2sccn12	0	0	14	5
C=CCOC(=O)C1=C(C)NC(=O)NC1c1cn(-c2ccccc2)nc1-c1ccc(C)cc1 (stereo not given)	0	-1	1	-10
c1ccc(C(c2nnnn2C2CCCC2)N2CCCCCC2)nc1 (stereo not given)	-1	0	0	13
CCSc1nc2sccn2c(=O)c1C(=O)NCc1ccc(Cl)nc1	0	4	6	-2
SMILES	FBW7 activator	GPR151 activ	MITF primary	TEAD-YAP block
NS(=O)(=O)c1ccc(Nc2nccc(-c3cccc(Cl)c3Cl)n2)cc1	24*	1	14	-6
Cc1ccc2nc(Nc3cccc(C(=O)Nc4ccc(O)cc4)c3)nc(-c3ccccc3)c2c1	0	0	15	50*
COc1ccc(Br)cc1CN1CCN(Cc2c[nH]c3ccccc23)CC1	0	1	30	13
CCCN1C(=O)c2ccc(C(=O)Nc3ccc(O)cc3)cc2C1=O	0	-1	10	38*
COc1ccccc1-n1c(=O)[nH]c2c(C(N)=O)nc(-c3ccc(C(F)(F)F)cc3)nc21	0	-2	-3	-3
c1ccc2[nH]c(CNc3nc(N4CCN(Cc5ccc6c(c5)OCO6)CC4)nc4c3ncn4-c3ccsc3)nc2c1	0	0	-3	85*
O=C(c1ccccc1[N+](=O)[O-])N1CCN(Cc2ccc3c(c2)OCO3)CC1	0	0	-7	1
Fc1ccc2[nH]c3c(N4CCOCC4)ncnc3c2c1	1	2	27	-7
